Assay results from PubChem BioAssay AID1159580 (chemical genetic matrix, 2015).
Where “and” joins values, the source holds several entries; their conditions need not be identical. Identical values can stand only once. Hit rate of the full screen: of about 5,500 compounds, about 2,000 (36%) were called active. Not shown: some 18% with an inconclusive outcome. Cut-off read from the data, not from the text of the source: active = normalized growth mostly below about 0.91 (no sharp cut-off); inconclusive = no clear call, values can overlap the other calls; inactive = mostly above about 0.92. The list shows a part of the results.

Experiment: chemical genetic growth profiling, strain panel (AID 1159580);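 note: tested at 20 µM; growth read once vehicle control cultures reached saturation at 30 °C; 1 = growth at the plate median or of vehicle wells; lower values mean less growth of the strain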
Conditions: S. cerevisiae deletion strains, growth OD

Measured: normalized growth

NS(=O)(=O)c1cc2c(cc1Cl)NC(CSCc1ccccc1)=NS2(=O)=O
inactive: locus YAL021C, strain ccr4, stronger effect = lower value 0.986 | locus YAL026C, strain drs2, stronger effect = lower value 1.01 | locus YAL030W, strain snc1, stronger effect = lower value 1.01 | locus YBL061C, strain skt5, stronger effect = lower value 1.02 | locus YBR009C, strain hhf1, stronger effect = lower value 0.993 | locus YBR021W, strain FUR4, stronger effect = lower value 0.973 | locus YBR023C, strain chs3, stronger effect = lower value 1.04 | locus YBR171W, strain sec66, stronger effect = lower value 1.03 | locus YBR229C, strain ROT2, stronger effect = lower value 0.986 | locus YBR231C, strain swc5, stronger effect = lower value 1.02 | locus YBR279W, strain paf1, stronger effect = lower value 1.01 | locus YCL011C, strain gbp2, stronger effect = lower value 1.01 | locus YCL016C, strain dcc1, stronger effect = lower value 0.993 | locus YCL029C, strain bik1, stronger effect = lower value 0.988 | locus YCL061C, strain MRC1, stronger effect = lower value 1.01 | locus YCL069W, strain vba3, stronger effect = lower value 1.01 | locus YCR088W, strain abp1, stronger effect = lower value 1.01 | locus YDL005C, strain med2, stronger effect = lower value 1 | locus YDL035C, strain GPR1, stronger effect = lower value 1.04 | locus YDL040C, strain nat1, stronger effect = lower value 0.995 | locus YDL074C, strain BRE1, stronger effect = lower value 0.99 | locus YDL101C, strain DUN1, stronger effect = lower value 0.973 | locus YDL134C, strain PPH21, stronger effect = lower value 1.02 | locus YDL185W, strain tfp1, stronger effect = lower value 0.989 | locus YDL192W, strain arf1, stronger effect = lower value 0.997 | locus YDR001C, strain nth1, stronger effect = lower value 1.03 | locus YDR069C, strain doa4, stronger effect = lower value 1.04 | locus YDR101C, strain arx1, stronger effect = lower value 0.987 | locus YDR137W, strain rgp1, stronger effect = lower value 1.02 | locus YDR159W, strain sac3, stronger effect = lower value 1 | locus YDR162C, strain NBP2, stronger effect = lower value 1.03 | locus YDR195W, strain ref2 1.03 | locus YDR297W, strain sur2, stronger effect = lower value 1.02 | locus YDR318W, strain mcm21, stronger effect = lower value 0.991 | locus YDR334W, strain swr1, stronger effect = lower value 1.02 | locus YDR335W, strain msn5, stronger effect = lower value 1.02 | locus YDR388W, stronger effect = lower value 0.978 | locus YDR392W, strain spt3, stronger effect = lower value 0.948 | locus YDR502C, strain sam2, stronger effect = lower value 0.988 | locus YEL003W, strain gim4, stronger effect = lower value 1.03 | locus YEL037C, strain rad23, stronger effect = lower value 1.02 | locus YEL061C, strain CIN8 (second series), stronger effect = lower value 1.05 | locus YEL061C, strain CIN8, stronger effect = lower value 0.995 | locus YER015W, strain faa2, stronger effect = lower value 1.01 | locus YER016W, strain bim1, stronger effect = lower value 1 | locus YER110C, stronger effect = lower value 0.965 | locus YER111C, strain swi4, stronger effect = lower value 1.03 | locus YER155C, strain BEM2 (second series), stronger effect = lower value 1.04 | locus YER155C, strain BEM2, stronger effect = lower value 0.981 | locus YER167W, strain BCK2, stronger effect = lower value 1 | locus YFR010W, strain ubp6, stronger effect = lower value 1.03 | locus YGL078C, strain dbp3, stronger effect = lower value 0.991 | locus YGL086W, strain mad1, stronger effect = lower value 0.989 | locus YGL167C, strain pmr1, stronger effect = lower value 1.03 | locus YGL173C, strain kem1, stronger effect = lower value 1.01 | locus YGL227W, strain vid30, stronger effect = lower value 1.02 | locus YGL240W, strain doc1, stronger effect = lower value 1.03 | locus YGL248W, strain PDE1, stronger effect = lower value 0.98 | locus YGL253W, strain hxk2, stronger effect = lower value 1.01 | locus YGR078C, strain PAC10, stronger effect = lower value 0.986 | locus YGR135W, strain pre9, stronger effect = lower value 0.992 | locus YGR252W, strain gcn5, stronger effect = lower value 1.01 | locus YHR013C, strain ard1, stronger effect = lower value 0.975 | locus YHR027C, strain rpn1, stronger effect = lower value 1.01 | locus YHR030C, strain SLT2, stronger effect = lower value 0.99 and 0.983 | locus YHR079C, strain IRE1 (second series), stronger effect = lower value 0.984 | locus YHR079C, strain IRE1, stronger effect = lower value 0.977 | locus YHR094C, strain hxt1, stronger effect = lower value 0.97 | locus YHR129C, strain ARP1, stronger effect = lower value 0.984 | locus YHR142W, strain chs7, stronger effect = lower value 1.02 | locus YHR200W, strain rpn10, stronger effect = lower value 0.989 | locus YIL066C, strain RNR3, stronger effect = lower value 1.01 | locus YIL073C, strain SPO22, stronger effect = lower value 0.99 | locus YIL125W, strain kgd1, stronger effect = lower value 0.986 | locus YIR030C, strain dcg1, stronger effect = lower value 0.993 | locus YJL092W, strain hpr5, stronger effect = lower value 1.02 | locus YJL095W, strain BCK1 (second series), stronger effect = lower value 1.02 | locus YJL095W, strain BCK1, stronger effect = lower value 0.954 and 0.975 | locus YJL115W, strain asf1, stronger effect = lower value 1.02 | locus YJL129C, strain trk1, stronger effect = lower value 1.06 | locus YJL134W, strain LCB3, stronger effect = lower value 0.987 | locus YJL154C, strain vps35, stronger effect = lower value 1.03 | locus YJL164C, strain tpk1, stronger effect = lower value 0.977 | locus YJL166W, strain qcr8, stronger effect = lower value 1.04 | locus YJL168C, strain set2, stronger effect = lower value 0.992 | locus YJL187C, strain SWE1 (second series), stronger effect = lower value 0.965 | locus YJR043C, strain POL32, stronger effect = lower value 1.04 | locus YJR066W, strain TOR1, stronger effect = lower value 0.931
